Source: PubChem BioAssay
Cycloheximide cs = counter-screen hit for Shiga toxin inhibitors, cycloheximide; cell reporter, cycloheximide protein synthesis inhibition counterscreen; max response, %; 300,000 compounds, 12% hits; AID 2314; in the data active means max response mostly above about 13%, no sharp cut-off; inactive means mostly below about 14%; further: read at 38.3 µM for the half of the compounds with a filed dose; 0% is about no effect
Pf growth 96h = P. falciparum growth inhibition at 96 hours; 320,000 compounds, 6.9% hits; P. falciparum luciferase reporter growth, 96 h; Potency, µM (titrated, usually from 28.7 µM), for the others: at the top dose activity change, negative = inhibition, usual class: inhibitors; further: potency means the concentration at half of the fitted maximal effect; on the % scale 0 is the no-effect control and ±100 the full control effect
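Erythrocytes infected with luciferase-expressing P. falciparum were dispensed at 2% hematocrit and 0.05% parasitemia (final), then incubated with compounds 96 hours at 37 C in 5% CO2. Luminescence after detection reagent addition reported growth.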
HCMV antiviral = blocks human cytomegalovirus replication; HFF cells, HCMV-luciferase reporter, 72 h; stronger effect = lower value; activity change, negative = inhibition, % at 57.5 µM; 410,000 compounds, 4.5% hits; in the data active means activity change below about -60%; inconclusive means no clear call, values can overlap the other calls; inactive means above about -39%; further: on the % scale 0 is the no-effect control and ±100 the full control effect
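Screen run at 2 compound doses on HFFs infected with reporter HCMV, MOI 1 PFU/cell. Luciferase activity from cell lysates at 72 h post infection gave inhibition relative to buffer-only and Salinomycin wells.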
Shiga toxin inh = blocks Shiga toxin action in Vero cells | Vero cells, Shiga toxin protein synthesis inhibition reporter | inhibition, % at 38.7 µM | 290,000 compounds, 9.2% hits | AID 2315; in the data active means inhibition mostly above about 28%, no sharp cut-off; inactive means mostly below about 43%; further: 0% is about no effect
HCV inh = HCV inhibition. 340,000 compounds, 3.4% hits. AID 651820. Potency, µM (highest dose often 41.8 µM), without a hit: top-dose activity change, negative = inhibition, hits mostly inhibitors. Huh7.5.1 HCVcc-Cre infection, luciferase reporter, 44 h; further: potency means the concentration at half of the fitted maximal effect; on the % scale 0 is the no-effect control and ±100 the full control effect
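Cells (1,000/well) were plated 4 h before compound, then infected with HCVcc-Cre virus (~0.5 moi). After 44 h further culture, infection was read as luciferase luminescence following a 15 min substrate incubation at room temperature.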
Pf growth 48h = P. falciparum growth inhibition at 48 hours (one generation); P. falciparum luciferase growth in erythrocytes, 48 h; Potency, µM (series often up to 28.7 µM), inactives show top-dose activity change, negative = inhibition, most hits filed as inhibitors; 310,000 compounds, 5.9% hits; AID 504832; further: potency means the concentration at half of the fitted maximal effect; on the % scale 0 is the no-effect control and ±100 the full control effect
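Compounds are pin-transferred into medium, infected erythrocytes (2% hematocrit, 0.1% parasitemia final) are added, and plates sit one parasite generation at 37 C in 5% CO2. Detection reagent is then added and luminescence measured.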
Starred values were filed as active, the others as inactive; ? = inconclusive; . = not tested or not shown; + = active, no number. Most compounds without a hit are left out; they make up all but 21% or so of the library. Unless noted, the call rests on the fitted dose curve; in most records, active means well fitted inhibition curve with a large enough effect; inconclusive means small, poorly fitted or top-dose-only effect, or another doubt; inactive means no such curve, though single readings can be large or run the other way.

SMILES	Cycloheximide cs	Pf growth 96h	HCMV antiviral	Shiga toxin inh	HCV inh	Pf growth 48h
COc1ccc(OC)c(CC2C(=O)Nc3ccc(Br)cc32)c1 (stereo unspecified)	.	.	-90*	.	.	.
CCC1Nc2ncnc(N3CCN(c4ccccc4)CC3)c2N(Cc2ccc(C)cc2)C1=O (stereo unspecified)	.	12µM*	14	.	2.8µM*	?
CCCn1c(=O)c(C(=O)NCCc2ccccc2)c(O)c2ccccc21	11	15µM*	-20	50	-20%	215%
COc1cc(OC)c(C2CC(=O)N3CN(c4ccccc4)CSC3=C2C#N)cc1OC (stereo unspecified)	-3	?	20	3	1%	37%
O=C(/C=C/c1cccs1)NC(=S)NNC(=O)Cc1cccs1	1	-45%	44	-4	-19%	?
CCOc1ccc2nc(N3CCCC(C(=O)NC4CCCC4)C3)sc2c1 (stereo unspecified)	33*	?	27	20*	?	39%
CCn1c2ccccc2c2nnc(SCc3ccccc3)nc21	-2	-51%	21	-4	?	?
CSc1n[nH]c(-c2ccc(C(F)(F)F)cc2)n1	41*	87%	116	107*	-5%	66%
Cc1cc2nc(N3C(=O)CNC3=S)sc2cc1C	23*	-3%	107	20	26%	49%
O=C(NC1CCCC1)C(c1ccccc1)N(Cc1cccnc1)C(=O)Cc1cccs1 (stereo unspecified)	-1	-11%	30	-10	?	-14%
COc1cccc(/C=N/N2C(=O)NC3(CCCCC3)C2=O)c1O	37*	-1%	27	51	-1%	.
O=C(N/N=C/c1ccco1)c1ccc2nc[nH]c2c1	1	225%	-17	10	5%	12%
CNC(=S)N/N=C/c1cn(CCOc2ccc(OC)cc2)c2ccccc12	10	5.9µM*	99	2	?	?
CCOC(=O)c1cnc(/N=C/N(C)C)s1	27	58%	18	36	10%	102%
O=C(NCCc1ccc(Cl)cc1)c1cnc2n(c1=O)CCS2	41*	4%	28	+	?	17%
Fc1ccc(C2=CCN(C(c3ccc(Cl)cc3)c3nnnn3Cc3ccccc3)CC2)cc1 (stereo unspecified)	-2	-22%	-36	-7	-22%	12µM*
CCOc1ccc(S(=O)(=O)Nc2cccc(C(=O)NCC(c3ccc(OC)cc3)N3CCOCC3)c2)cc1 (stereo unspecified)	5	?	-19	-15	-23%	-11%
CCN(CC)S(=O)(=O)c1ccc(Cl)c(C(=O)NNC(=O)c2csc(N3CCOCC3)n2)c1	.	.	0	.	0%	.
O=C(CN1CCN(c2ccccc2)CC1)Nc1ccc(OCc2ccccc2)cc1	-2	27%	.	10	11µM*	6%
CCCC1NC(=S)N(C2CCCCC2)C1=O (stereo unspecified)	-2	2.9µM*	14	-14	4%	0%
COc1ccc(NC(=O)c2cc3ccccc3cc2O)cc1	33*	8.3µM*	48	62*	?	?
O=[N+]([O-])c1ccc(S(=O)(=O)N2CCN(Cc3c[nH]c4ccccc34)CC2)cc1	-1	.	61	-6	22µM*	0%
O=C1C2CCCN2C(c2ccccc2)N1c1ccc(F)cc1 (stereo unspecified)	-3	?	-24	7	18%	.
CCOC(=O)c1c(NC(=O)OC)sc2c1CCC2	-2	.	10	-5	?	18%
O=C1C2CCCN2C(c2ccncc2)N1c1ccc(Cl)c(Cl)c1 (stereo unspecified)	-2	0.83µM*	34	-13	-7%	13µM*
COc1ccccc1-c1c(C#N)c(N)nc2c1CCc1ccccc1-2	6	23%	17	4	?	12µM*
Cc1cc(C)cc(NC(=O)Cn2nnc3ccccc3c2=O)c1	3	24%	-14	13	13%	14%
CCOc1ccc(CC(=O)Nc2c(C(=O)c3ccccc3)oc3ccc(OC)cc23)cc1OCC	.	.	-9	.	.	.
Cc1c(C(=O)NN2CCOCC2)oc2c1ccc1ccccc12	-2	13%	-27	14	-14%	11%
